# In the library only some 6.9% were active in any assay of this set; here they are far more common.
# ASM inhibitor – human S-ASM enzyme inhibition; P17405; placental ASM, HMU-PC fluorogenic substrate, 60 min; Potency, µM (top dose mostly 57.5 µM), actives largely listed as inhibitors; hit rate 0.006% among 340,000
# Target sequence (P17405 47-631 limits assumed): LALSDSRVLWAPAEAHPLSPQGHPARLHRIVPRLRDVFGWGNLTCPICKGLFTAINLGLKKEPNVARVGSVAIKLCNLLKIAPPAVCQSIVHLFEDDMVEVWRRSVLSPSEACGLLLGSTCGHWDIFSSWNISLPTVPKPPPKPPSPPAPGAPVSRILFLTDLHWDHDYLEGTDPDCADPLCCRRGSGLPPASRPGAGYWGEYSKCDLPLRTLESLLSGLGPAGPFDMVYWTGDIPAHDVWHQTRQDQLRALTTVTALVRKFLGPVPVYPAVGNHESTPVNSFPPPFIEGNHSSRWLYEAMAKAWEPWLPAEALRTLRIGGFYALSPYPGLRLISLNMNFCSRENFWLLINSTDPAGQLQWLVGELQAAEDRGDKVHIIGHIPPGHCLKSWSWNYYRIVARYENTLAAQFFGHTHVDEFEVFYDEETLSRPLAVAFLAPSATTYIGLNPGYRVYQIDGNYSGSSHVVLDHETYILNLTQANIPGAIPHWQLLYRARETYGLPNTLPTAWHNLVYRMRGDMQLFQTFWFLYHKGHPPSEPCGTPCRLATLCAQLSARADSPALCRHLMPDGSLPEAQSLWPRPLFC
#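 Fluorogenic HMU-PC substrate (9 uM final) is turned over by placental ASM in 60 min at 37 C after a 10 min compound preincubation. Reaction ended by alkaline stop (pH 10), with fluorescence read at 386/447 nm.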
# KB-V1 cytotox – KB-V1 MDR subline cytotoxicity; hit rate 3.4% among 400,000; Potency, µM (titrated, usually from 46.1 µM), usual class: cytotoxic; KB-V1 MDR cells viability, CellTiter-Glo, 72 h; AID 1347076; further: nearly all actives have a fitted effect of over 60% in size
#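 Potencies derive from concentration-effect curves fitted to normalized luminescence (CellTiter-Glo) of KB-V1 cells treated for 72 h at 37 degrees C in phenol-red-free DMEM containing 10% FBS.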
# KB-3-1 cytotox – kills parental KB-3-1 adenocarcinoma cells; KB-3-1 viability, CellTiter-Glo ATP luminescence, 72 h; Potency, µM (top dose mostly 46.1 µM), actives largely listed as cytotoxic; hit rate 1.4% among 400,000; AID 1347075; further: nearly all actives have a fitted effect of over 60% in size
#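 Screening of KB-3-1 cells (DMEM, 10% FBS, phenol-red free) ran from lowest to highest compound concentration; after 72 h at 37 °C viability was read luminescently and curves fitted.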
# Giardia killer – Giardia lamblia killing. Giardia lamblia trophozoite viability. activity change, % at 7.66 µM, hits read low. hit rate 0.15% among 340,000. AID 540267; in the data active means activity change below about -80%; inconclusive means between about -30% and that limit;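 further: parasites exposed to compound for two days anaerobically before the ATP read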
#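 Giardia lamblia trophozoites (100 cells/well) were incubated with compounds for 48 h at 37 deg C under anaerobic conditions. Viability was read as ATP content by one-step luminescence after 15-30 min at room temperature.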
# SW480 rerep – DNA re-replication induction in SW480 cells | SW480 DNA re-replication, Hoechst DNA content imaging, 48 h | Potency, µM (titrated, usually from 46.1 µM), actives largely listed as activators | hit rate 1.8% among 340,000 | AID 624297; further: nearly all actives have a fitted effect of over 55% in size
#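 Image-based DNA-content assay: after two days of treatment, nuclei were labelled with the DNA dye Hoechst and imaged, and hits were compounds raising the count of nuclei showing high fluorescence intensity.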
# MCF10A rereplic – inducers of DNA re-replication in MCF 10A breast cells; Potency, µM (doses to about 46.1 µM), usual class: activators; MCF 10A DNA re-replication, Hoechst nuclear intensity, 48 h; hit rate 2.9% among 350,000; AID 624296; further: nearly all actives have a fitted effect of over 50% in size
# A number is an active result; . = inactive; ? = inconclusive; / = not tested or not shown; ! = a repeat was not active. Unless noted, the call rests on the fitted dose curve; in most records, active means well fitted curve in the direction sought with a large enough effect; inconclusive means small, poorly fitted or top-dose-only effect, or another doubt; inactive means no such curve, though single readings can be large; an effect the other way counts as inactive or inconclusive.
SMILES,ASM inhibitor,KB-V1 cytotox,KB-3-1 cytotox,Giardia killer,SW480 rerep,MCF10A rereplic
Cc1ccc(-c2nc(SCCOc3ccccc3C)n3[nH]c(=O)cc3n2)cc1,/,.,?,/,/,/
CN1CCN(c2ccccc2NC(=O)c2ccc(-c3cccc([N+](=O)[O-])c3)o2)CC1,.,.,.,.,?,?
Cn1c(=O)c2ccccc2n2c(=S)[nH]nc12,.,.,.,.,.,.
O=C(Nc1ccc2oc(-c3cccnc3)nc2c1)c1ccccc1F,/,.,.,/,/,/
CCOc1c(CNCCSc2nnnn2C)cccc1OC,/,.,.,/,/,/
COc1cc(OC)c(OC)cc1CNC(=O)c1cc(S(=O)(=O)N(C)c2ccccc2OC)ccc1C,.,?,.,.,.,.
O=S(=O)(c1ccc(F)cc1F)N1CCN(c2nc(-c3cccs3)nc3ccccc23)CC1,/,/,/,.,/,/
CCn1c2c(c(=O)n3ncc(C(=O)Nc4ccc(C(=O)OC)cc4)c13)CN(Cc1ccc(OC)cc1)CC2,/,.,.,/,/,/
CC(=O)Nc1ccc(/C=C(\C#N)C(=O)NC2CCCCC2C)cc1 (centres undefined),.,?,.,.,.,?
CCc1cc2c(=O)nc3n(c2s1)Cc1ccccc1/C3=C(/O)c1cccc([N+](=O)[O-])c1,.,.,.,.,.,?
O=C(c1ccc(N2CCN(C(=O)c3ccccc3)CC2)cc1)c1cccc(F)c1,.,9.2µM,?,.,.,9.2µM
O=C(NCCC1=CCCCC1)C(=O)NCC(c1ccco1)N1CCN(c2ccc(F)cc2)CC1 (centres undefined),.,2.6µM,.,.,.,.
CCOC(=O)c1c(NC(=O)/C=C/C(=O)O)sc(C)c1-c1ccc(F)cc1,.,?,?,.,.,?
CCOC(=O)c1nnc(-c2ccccc2)nc1Sc1ccccc1Cl,.,.,?,.,?,6.5µM
Cc1nc2cccnc2n1C1CCN(S(=O)(=O)N(C)C)CC1,/,.,.,/,/,/
COc1ccc(CN(Cc2ccccc2)C(=O)c2ccncc2)cc1COc1ccc(NC(C)=O)cc1,/,/,/,.,/,/
CCN=C1S/C(=C\c2cn(C(C)=O)nc2-c2ccccc2)C(=O)N1CC,.,18µM,.,.,.,?
O=C(N[C@H](Cc1cc(=O)[nH]c2ccccc12)C(=O)O)c1ccc(Cl)cc1,.,.,.,.,.,.
CCN(CC)CCCNC(=O)c1cn(CC)c2ccc(S(=O)(=O)N3CCC(C)CC3)cc2c1=O,/,.,.,/,/,/
CN1CCN(C(=O)CCN2C(=O)/C(=C\c3ccccc3F)SC2=S)CC1,.,.,?,.,?,23µM
CCCCCCCCCCOC(=O)Cn1c(COc2ccc(OC)cc2)[n+](C)c2ccccc21,?,.,21µM!,.,?,6.5µM!
O=C(NC(=S)NNC(=O)c1ccccc1O)c1ccccc1,.,.,?,.,15µM,.
CCN1C(=O)/C(=C\c2nc3ccccc3c(=O)n2CC)c2ccccc21,.,.,.,.,.,.
N#CC1=C(SCC(=O)c2ccc(Cl)cc2)NC2=C(C(=O)CCC2)C1c1ccco1 (centres undefined),.,.,?,.,?,11.2µM
CCC1C(O)=C(c2ccccn2)C(=N)N1c1ccccc1 (centres undefined),.,.,.,.,18.4µM,13µM
SMILES,ASM inhibitor,KB-V1 cytotox,KB-3-1 cytotox,Giardia killer,SW480 rerep,MCF10A rereplic
CCOC(=O)c1c(C)[nH]c(C(=O)COC(=O)c2ccncc2)c1C,.,7.3µM,?,.,.,.
COC(=O)c1ccc(-c2nc3ccc(C)cc3o2)cc1,.,?,?,.,7.3µM,?
NC(=O)C1(N2CCCCC2)CCN(c2nc(-c3ccc(Br)cc3)cs2)CC1,.,23µM,.,.,.,?
CN(C=O)c1cc([N+](=O)[O-])ccc1OCc1ccccc1,.,18.4µM,.,.,.,?
CC(C)(C)C1CCC(OCC(O)CN2CCN(Cc3ccccc3)CC2)CC1 (centres undefined),.,.,.,?,15µM,.
CCOC(=O)Cc1c(C)nc2c(-c3ccc(Cl)cc3)c(C)nn2c1C,.,?,.,.,?,23µM
Clc1ccc(CCNc2nc3cc(Cl)c(Cl)cc3n3cnnc23)cc1,/,.,.,/,/,/
CC1=Nc2cc(C(=O)NCC3CCCO3)ccc2Sc2ccc(C)cc21 (centres undefined),.,.,?,.,1µM,2.1µM
CCOc1ccc(S(=O)(=O)Nc2cc3c(C(=O)OC)c(COC)oc3c3ccccc23)cc1,/,14.6µM,3.66µM,/,/,/
CCOC(=O)C1=C(C)Nc2sc(C(=O)c3ccc(F)cc3)c(N)c2C1c1ccc(C(=O)OC)cc1 (centres undefined),.,.,.,.,16µM,2.6µM
CN(C)c1cccc(C(=O)Nc2nc3ccc(S(=O)(=O)N4CCCC4)cc3s2)c1,/,21µM,10µM,/,/,/
O=C(N/N=C/c1cn(-c2ccccc2)nc1-c1cccnc1)c1ccc(F)cc1,.,.,.,.,.,3.3µM
CN(C)/N=C/C=C1\CCC/C(=C\c2ccc(F)c(F)c2)C1=O,.,?,?,.,?,14µM
O=C(Cn1nnc(-c2ccc(CN3CCOCC3)cc2)n1)Nc1nc(-c2ccccc2)cs1,.,18µM,.,.,.,.
CCn1cnc2c(cnn2-c2ccccc2)c1=O,.,10µM,?,.,.,.
COc1ccccc1Cn1cc(C(=O)c2ccc(C)cc2)c(=O)c2cc3c(cc21)OCCO3,/,.,.,/,/,/
COC(=O)c1nc2ccc(N3CCOCC3)cc2c(C)c1C(=O)OC,.,.,.,?,.,.
O=C(c1cccc(F)c1)N1CCCN(C(=O)c2cccc(F)c2)CC1,.,.,.,.,.,.
Cc1nn(Cc2ccc(F)cc2)c(C)c1NC(=O)c1cnn2c1NC(c1cccs1)CC2C(F)(F)F (centres undefined),.,20.6µM,.,.,.,.
COC(=O)CC(=O)CSc1nc2c(cc1C#N)CCC2,.,?,.,.,?,1.6µM
COc1cc2ncnc(NCc3ccc(C)o3)c2cc1OC,.,.,.,.,.,.
CC(=O)Nc1ccc(N2CCCCC2)c(C(=O)Nc2cccc(C)c2)c1,.,7.3µM,.,.,.,?
CCC(C)NC(=O)c1ccc2c(c1)N=C(C)c1cc(C)ccc1S2 (centres undefined),/,.,5.2µM,/,/,/
CC1(C)CC(=O)C=C(C#CC2(O)CCCCC2)C1,/,16µM,23µM,/,/,/
COc1ccc(Cn2nnnc2C(c2ccccn2)N2CCN(c3cc(Cl)ccc3C)CC2)cc1 (centres undefined),.,13µM,?,.,?,.
CC(C)(C(=O)N1CCC1(C)C(=O)NS(=O)(=O)c1ccc(Cl)s1)c1ccccc1 (centres undefined),/,.,.,/,/,/
COc1ccccc1NS(=O)(=O)c1cc(NC(=O)COc2ccccc2F)ccc1N1CCOCC1,.,4.6µM,.,.,.,.
COCCNC(=O)Cn1nc(-c2ccccc2C)ccc1=O,.,.,.,.,.,.
